Source: PubChem BioAssay (NCI)
The panel holds about 83,000 compounds, 20% with a hit somewhere; the sample as a whole holds those more often.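 Step 1: grow cells in 96-well plates. Step 2: add test compound at a single concentration. Step 3: incubate 48 h. Step 4: record percent growth.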 A number with no mark means an inactive call. The source made the active and inactive calls. How the source made its calls: active means growth percent below 10; inactive means the rest.

The compounds below were run on 786-0 renal (assay: NCI-60 one-dose screen, 48 h (100 = growth as untreated, 0 = no growth, -100 = all killed)). Settings: 10 µM unless noted.
With `O=C(/C=C/c1ccc2ccccc2c1)Nc1ncc(Cc2ccccc2)s1` the growth was 34.2%. `O=C1c2cc3c(cc2-c2c1c1ccc(F)cc1c(=O)n2CCCN1CCOCC1)OCO3` gave a growth of 24.1%. `C=C1CC[C@@H](C(=O)OC)Cc2nc(C)ccc21` showed a growth of 101%. `CCN1CCN(C(=O)[C@]23CCC(C)(C)C[C@@H]2C2=CC[C@@H]4[C@@]5(C)C/C(=C/c6cccnc6)C(=O)C(C)(C)[C@@H]5CC[C@@]4(C)[C@]2(C)CC3)CC1` gave a growth of 50.2%. In the case of `Nc1c(C(=O)Nc2cccc3ccccc23)sc2nc3c(cc12)CCCC3`, the growth is reported as 34.7%. In the case of `CC(C)(C)c1cc(-n2c(-c3ccc(Cl)cc3)nc3cc(C(=O)Nc4ccc(Cl)cc4)ccc32)n[nH]1`, the growth is reported as 67.4%. `Fc1ccc(Nc2nnc(-c3ccc(Cl)cc3)o2)cc1` gave a growth of 104%. `O=C1/C(=C\c2ccc(Br)o2)SC(=S)N1CCc1ccc(O)cc1` showed a growth of 78.7%. For `CC(=O)c1c(C)[nH]c(-c2nc3ccc(N4CCN(C)CC4)cc3[nH]2)c1-c1ccc2c(c1)OCCO2`, the growth was 40.9%. Work on `COc1ccc2[nH]c(-c3ccc(Cl)cc3)cc(=O)c2c1` yielded a growth of 88.3%. In the case of `CCC1C(=O)COC1=O` (stereo not drawn), the growth is reported as 101%. `COc1ccc(O)c(-c2cc(-c3ccc(Cl)cc3)c(C#N)c(=O)[nH]2)c1` showed a growth of 68.3%. Work on `C=C(C)[C@@H]1CC[C@]2(C)[C@H](CC[C@@H]3[C@H]4[C@H]5OC[C@@]4(CCC5(C)C)CC[C@]32C)[C@@]1(C)CCCN` yielded a growth of 49.1%. Compound `CN1CCN(CCOc2ccc(-c3cnc4c(-c5cccc(F)c5)cnn4c3)cc2)CC1` has a growth of 57%. `Cc1cc(N(CCNc2ccnc3cc(Cl)ccc23)Cc2ccco2)nc(Cl)n1` was tested, and the growth was -92.8% (active). With `COc1ccc(CCN2C(=O)C(C)(C)SC2=S)cc1OC` the growth was 102%. For `Cc1cc2nc3c4cc(O)ccc4n(CCN(C)C)c3nc2cc1C`, the growth was 5.67% (active). `CCCCC(=O)OC1CCCCC1C` (stereo not drawn) showed a growth of 92.4%. `COc1ccc2c(c1)c(-c1nc(-c3c[nH]c4ncccc34)cs1)cn2CCCN1CCCCC1` was tested, and the growth was -75.1% (active). Work on `CC(=O)c1c(C)[nH]c(-c2nc3ccc(N4CCN(C)CC4)cc3[nH]2)c1-c1ccc(OCC2CCOCC2)cc1` yielded a growth of 35.6%. `Cc1nc([P+](c2ccccc2)(c2ccccc2)c2ccccc2)c(Sc2sc(-c3ccccc3)nc2[P+](c2ccccc2)(c2ccccc2)c2ccccc2)o1` showed a growth of 20.2%. Compound `NNC(=O)c1nc2ccccc2[nH]1` has a growth of 102%. For `O=P(O)(c1ccccc1)c1ccccc1I`, the growth was 109%. Compound `COc1ccc(OC)c(-c2c(C#N)c(-c3ccco3)nc3c2c(-c2ccccc2)nn3-c2ccccc2)c1` has a growth of 100%. `CNC(=O)c1cc(Oc2ccc3nc(NC(=O)Nc4ccc(Cl)cc4)sc3c2)ccn1` showed a growth of 75.3%. For `Clc1cc(Cl)cc(Nc2ccc3c(OCCCN4CCOCC4)cccc3n2)c1`, the growth was 54%. In the case of `N#CC1=C(N)Oc2c(c(N)nn2-c2ccccc2)C1c1ccc(Cl)cc1Cl` (stereo not drawn), the growth is reported as 102%. For `CC(C)(C)c1ccc(OCCCCCCCN2CCNCC2)cc1`, the growth was 23.9%. `Cc1cc(Cl)nc(N(CCCNc2ccnc3cc(Cl)ccc23)Cc2ccco2)n1` was tested, and the growth was 19.5%. For `CC1(C)NCCC[C@]2(C)[C@H]3CC[C@@H]4[C@H]5[C@H](C(=O)/C=C/c6ccccn6)CC[C@]5(CO)CC[C@@]4(C)[C@]3(C)CC[C@@H]12`, the growth was 85.4%. Work on `NCCNc1nc(-c2ccccc2)nc2nc(-c3ccccc3)oc12` yielded a growth of 81%. `COc1cnc2c(c1)C(=O)c1c-2n(CCCNC(C)C)c(=O)c2cc([N+](=O)[O-])ccc12` was tested, and the growth was -88.2% (active). For `COc1cnc2c(c1)C(=O)c1c-2n(CCCNC2=NCCS2)c(=O)c2cc([N+](=O)[O-])ccc12`, the growth was -93% (active). In the case of `CCC(c1ccc(OC)cc1)C(CC)c1ccc(O)c(CN2CCCCC2)c1` (stereo not drawn), the growth is reported as 59.5%. Compound `COc1cc2nc(Cl)nc(Nc3cccc(C(=O)/C=C/c4ccccc4)c3)c2cc1OC` has a growth of 52.7%. `CC1(C)C(=O)/C(=C\c2ccco2)C[C@]2(C)[C@H]3CC[C@@H]4[C@@H](C(=O)/C=C/c5ccco5)CC[C@@]4(C)[C@]3(C)CC[C@@H]12` gave a growth of 119%. `CCCC1CCCCN1C(=O)OCC(C)C` (stereo not drawn) showed a growth of 106%. `Cc1ccc(-c2nn(Cc3cn(-c4cc(C)nc5ccccc45)nn3)c3ncnc(N)c23)cc1` was tested, and the growth was 48.6%.
